Here are results for 21 compounds from PubChem BioAssay (EPA / NIEHS).

Read-out in test [1]: flavin-containing dimethylaniline monooxygenases 3 (FMO3), FMO3 (gene 2328)
Kind of test: LTEA_HepaRG_FMO3: Life Technologies and Expression Analysis (LTEA) Assay for flavin-containing dimethylaniline monooxygenases 3 (FMO3) using HepaRG (AID 2283453).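 As to AC50: FMO3 transcript by TaqMan qRT-PCR normalized to ACTB GAPDH and POLR2A.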 Particulars: mRNA level, 48 h; actives raise or lower the signal. In short, it runs like this: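 Eight-point concentration-response in serum-free HepaRG cultures (top 100 uM, 0.5% DMSO, 48 h). Read-out: FMO3 mRNA level normalized to three endogenous control genes, fitted bidirectionally versus vehicle.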

Read-out in test [2]: Cytochrome P450 (CYP1A1), CYP1A1 (gene 1543)
Briefly: LTEA_HepaRG_CYP1A1: Life Technologies and Expression Analysis (LTEA) Assay for Cytochrome P450 (CYP1A1) using HepaRG (AID 2283454). Particulars: mRNA level, 48 h; actives raise or lower the signal. A digest of the protocol:
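Induction of CYP1A1 mRNA in a human hepatic cell line was measured 48 h after dosing, with 1 mM phenobarbital as induction positive control and 0.5% DMSO vehicle as baseline for bidirectional curve fitting.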

Read-out in test [3]: CFLAR gene, CFLAR (gene 8837)
Kind of test: LTEA_HepaRG_CFLAR: Life Technologies and Expression Analysis (LTEA) Assay for CFLAR gene using HepaRG (AID 2283455). The settings on record: mRNA level, 48 h; actives raise or lower the signal. A digest of the protocol: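 Gain- or loss-of-signal changes in CFLAR transcript were fitted bidirectionally relative to 0.5% DMSO. Cells (HepaRG, duplicate wells) were dosed for 48 h across eight half-log concentrations topping at 100 uM; quantitation by TaqMan qRT-PCR.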

Read-out in test [4]: Forkhead box O1 (FOXO1), FOXO1 (gene 2308)
Kind of test: LTEA_HepaRG_FOXO1: Life Technologies and Expression Analysis (LTEA) Assay for Forkhead box O1 (FOXO1) using HepaRG (AID 2283456). Particulars: mRNA level, 48 h; actives raise or lower the signal. A digest of the protocol: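 Using one lot of HepaRG hepatic cells kept in 0.5% DMSO, the team applied test chemicals in duplicate, half-log dilutions from 100 uM, for 48 h. Expression, normalised to ACTB/GAPDH/POLR2A, was compared with vehicle in either direction.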

Read-out in test [5]: growth arrest and DNA damage 45 (GADD45A), GADD45A (gene 1647)
Briefly: LTEA_HepaRG_GADD45A: Life Technologies and Expression Analysis (LTEA) Assay for growth arrest and DNA damage 45 (GADD45A) using HepaRG (AID 2283458). The settings on record: mRNA level, 48 h; actives raise or lower the signal. In short, it runs like this:
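HepaRG, 48 h exposure, 8 conc. (top 100 uM, half-log steps), 0.5% DMSO vehicle, duplicates. Read-out: qRT-PCR mRNA level, housekeeping-normalized (ACTB/GAPDH/POLR2A). Curves fit bidirectionally vs DMSO baseline.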

Read-out in test [6]: Forkhead box O3 (FOXO3), FOXO3 (gene 2309)
Briefly: LTEA_HepaRG_FOXO3: Life Technologies and Expression Analysis (LTEA) Assay for Forkhead box O3 (FOXO3) using HepaRG (AID 2283459). The settings on record: mRNA level, 48 h; actives raise or lower the signal. A digest of the protocol: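 Gene-expression endpoint: FOXO3 transcript level by qRT-PCR in HepaRG cultures treated 48 h with chemicals up to 100 uM (half-log, 0.5% DMSO vehicle).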

Read-out in test [7]: ABC Transporter (ABCB1), ABCB1 (gene 5243)
Kind of test: LTEA_HepaRG_ABCB1: Life Technologies and Expression Analysis (LTEA) Assay for ABC Transporter (ABCB1) using HepaRG (AID 2283460). Particulars: mRNA level, 48 h; actives raise or lower the signal. A digest of the protocol:
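Human liver HepaRG line treated 48 h with up to 100 uM compound (eight half-log points, 0.5% DMSO); ABCB1 mRNA change fitted bidirectionally against DMSO controls.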

Read-out in test [8]: growth arrest and DNA damage 45 (GADD45B), GADD45B (gene 4616)
Kind of test: LTEA_HepaRG_GADD45B: Life Technologies and Expression Analysis (LTEA) Assay for growth arrest and DNA damage 45 (GADD45B) using HepaRG (AID 2283461). Particulars: mRNA level, 48 h; actives raise or lower the signal. A digest of the protocol:
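Values are bidirectional concentration-response fits against 0.5% DMSO controls. Underlying data: qRT-PCR mRNA levels in human HepaRG liver cells treated 48 h in serum-free induction medium, eight concentrations topping at 100 uM.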

Read-out in test [9]: ABC Transporter (ABCC3), ABCC3 (gene 8714)
Kind of test: LTEA_HepaRG_ABCC3: Life Technologies and Expression Analysis (LTEA) Assay for ABC Transporter (ABCC3) using HepaRG (AID 2283462). The settings on record: mRNA level, 48 h; actives raise or lower the signal. In short, it runs like this: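 Differentiated HepaRG liver cells receive test chemicals at eight concentrations (max 100 uM) for 48 h. Expression of ABCC3 is quantified by qRT-PCR against ACTB, GAPDH and POLR2A, and activity is fitted in both directions against the DMSO control.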

Test [10] is described as follows: CEETOX_H295R_TESTO: CeeTox H295R High-throughput Steroidogenesis Assay for Testosterone (TESTO) (AID 2283457).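 As to AC50: cells exposed to chemicals for 48 h before medium collection.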 Particulars: actives raise or lower the signal. A digest of the protocol:
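Testosterone synthesis is assessed in human adrenocortical H295R cells after 48 h of chemical exposure, using HPLC-MS/MS of extracted medium. Activity is fitted in both directions against DMSO control.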

The structures appear in SMILES notation. The source made the active and inactive calls. The calls were made as follows: active = hit-call score of the fitted dose curve at least 0.9, where 1 is the maximum; inactive = score below 0.9.

What is called AC50 is the concentration giving half of the maximal activity seen. In the case of `CC[C@H]1CC[C@H](NCc2cc3c(cc2OC)[C@H]2C[C@H]2C(=O)N3C)[C@H](c2ccccc2)N1`, the outcome in test [1], in test [3], in test [4], in [5], in [6] and in test [7] was inactive. Also, the result in test [8] and in [9] was inactive. Moreover, in test [2], the AC50 is 37.6 µM (active).
As for `Fc1ccccc1[C@@H](F)COC1CCC(Nc2ncnc3[nH]ncc23)CC1` (stereo not given in full), the AC50 in test [1] was 31.9 µM (active); in [2], 94.7 µM (active); in [4] it was 82.1 µM (active); in test [7], 50 µM (active); in [8], 81.7 µM (active). Besides, the compound was classed as inactive in [3], in test [10], in test [5], in [6] and in [9].
In the case of `COCCOc1cc2cc(C(=O)NC3CCN(C(C)C)CC3)n(CC(=O)Nc3ccc(Cl)cn3)c2cn1`, the AC50 in test [1] was 53.3 µM (active); in [2], 2.09 µM (active); in test [3], 31.4 µM (active); in test [6] it was 11.6 µM (active); in [7] it was 20.6 µM (active); in test [9] it was 45 µM (active). Further, the result in [4], in test [5] and in test [8] was inactive.
Take `CCOc1cccc(-n2cc(C(=O)N3CCN(c4cc(C(=O)O)c5ccccc5c4)CC3)nc2-c2ccc(C)cc2)c1`: the AC50 in test [1] was 33.1 µM (active); in test [2], 12.3 µM (active); in test [3], 84 µM (active); in [4] it was 80.5 µM (active); in test [5], 13.4 µM (active); in [6] it was 77.2 µM (active). For the same compound, the AC50 in test [7] was 78.6 µM (active). Further, the call in test [10], in [8] and in [9] was inactive.
As to `Oc1ccc2c(c1)-c1ccccc1C2`, the compound was classed as inactive in [1], in test [3], in test [4], in [5], in test [6] and in [7]. In addition, the outcome in [8] and in test [9] was inactive. For the same compound, the AC50 in test [2] was 10.5 µM (active); in test [10], 38.5 µM (active).
Take `Cn1cnc([N+](=O)[O-])c1Sc1ncnc2nc[nH]c12`: the AC50 was 17.5 µM (active) in test [1], 34.8 µM (active) in test [2], 5.19 µM (active) in test [4] and 4.06 µM (active) in test [6]. The result in [3], in [5], in test [7], in test [8] and in test [9] was inactive.
With `O=P(OC(CCl)CCl)(OC(CCl)CCl)OC(CCl)CCl`, the AC50 in [1] is 63.8 µM (active); in test [2], 13.1 µM (active); in test [5], 0.21 µM (active); in [7], 78.8 µM (active). Moreover, the outcome in test [3], in test [4], in test [6], in test [8] and in test [9] was inactive.
`C=CC(=C)CCC=C(C)C`: the compound was called inactive in test [1], in [3], in test [4], in [5], in test [6] and in test [7]. For the same compound, the call in [8] and in test [9] was inactive. In addition, the AC50 in [2] was 35 µM (active).
`C=CCCCCCCCCC(=O)O`: the compound was classed as inactive in test [1], in test [3], in test [4], in test [5], in [6] and in test [7]. Also, the result in test [8] and in [9] was inactive. Besides, the AC50 in test [2] was 50 µM (active).
Take `CN(C)c1ccc(Cc2ccc(N(C)C)cc2)cc1`: the AC50 in test [1] was 83.1 µM (active); in test [2], 13.2 µM (active). Also, the call in test [3], in test [4], in [5], in test [6], in test [7] and in test [8] was inactive. Besides, in test [9], the compound was called inactive.
In the case of `O=C(O)CCN(C1(C(=O)NO)CCCC1)S(=O)(=O)c1ccc(Oc2ccc(F)cc2)cc1`, the compound was called inactive in [1], in test [3], in test [4], in [5], in test [6] and in test [7]. In addition, the call in [8] and in test [9] was inactive. Also, in test [2], the AC50 is 67.5 µM (active).
Regarding `CNS(=O)(=O)c1cc(C(=O)N2CCC(CCN3C4CCC3CC(n3c(C)nc5ccccc53)C4)(c3cccc(F)c3)CC2)c(Cl)cc1F` (stereo not given), the AC50 in [1] was 24.2 µM (active); in test [9], 12.5 µM (active). The compound was classed as inactive in test [2], in test [3], in test [4], in test [10], in test [5] and in test [6]. The call in test [7] and in test [8] was inactive.
Take `CCCCC(CC)COC(=O)c1ccc(C(=O)OCC(CC)CCCC)cc1` (stereo not given): the compound was classed as inactive in test [1], in test [2], in [3], in [4], in [5] and in test [6]. For the same compound, the compound was called inactive in test [7], in test [8] and in test [9].
Regarding `O=C1CCC(N2C(=O)c3ccccc3C2=O)C(=O)N1` (stereo not given), the result in test [1], in [3], in test [4], in test [5], in test [6] and in [7] was inactive. Further, the compound was classed as inactive in test [8] and in test [9]. Besides, the AC50 in [2] is 67.7 µM (active).
On to `O=c1[nH]c2ccc(S(=O)CCN3CCC(Cc4ccc(F)cc4)CC3)cc2o1` (stereo not given), for which the AC50 in test [1] was 72.9 µM (active); in test [2] it was 59 µM (active). Also, the result in test [3], in [4], in test [5], in [6], in [7] and in test [8] was inactive. Moreover, the call in test [9] was inactive.
Regarding `O=C(O)c1cccc(N(Cc2cccnc2)c2ccc(OC(F)F)c(OC(F)F)c2)c1`, the call in [1], in [3], in [4], in test [10], in [5] and in [6] was inactive. The compound was called inactive in [8] and in [9]. Further, the AC50 in test [2] and in [7] was 50 µM (active) each time.
Regarding `O=C(O)c1cccc(Oc2ccccc2)c1`, the outcome in test [1], in test [3], in test [4], in [5], in [6] and in [7] was inactive. Further, the call in test [8] and in [9] was inactive. For the same compound, the AC50 in [2] is 37.9 µM (active).
Consider `Cc1ccc(N)cc1O`, for which the call in [1], in [3], in test [4], in [10], in [5] and in [6] was inactive. Also, the call in [7], in test [8] and in [9] was inactive. In addition, in test [2], the AC50 was 26.4 µM (active).
On to `CCCCC(CC)COC(=O)CCCCCCCCC(=O)OCC(CC)CCCC` (stereo not given), for which the outcome in [1], in test [2], in test [3], in test [4], in test [5] and in [6] was inactive. For the same compound, the compound was classed as inactive in test [7], in test [8] and in test [9].
On to `CCOC(=O)CC(CC(=O)OCC)(OC(C)=O)C(=O)OCC`, for which the result in test [1], in [3], in test [4], in test [5], in test [6] and in test [7] was inactive. In addition, the compound was classed as inactive in test [8] and in [9]. For the same compound, in [2], the AC50 was 70.5 µM (active).
`CCn1nc(Cc2ccccc2)cc1C1CCN(C[C@H]2C[C@H](N(C)[C@@H](C(=O)O)C(C)C)C[C@@H]2c2cccc(F)c2)CC1`: the AC50 in test [1] is 50 µM (active); in [2], 83.9 µM (active); in test [9] it was 50 µM (active). The call in [3], in test [4], in test [5], in [6], in [7] and in test [8] was inactive.
